# CCHFV vOTU inh = CCHFV vOTU protease inhibitors, primary screen, biochemical, Pep-AMC substrate, fluorescence; Crimean-Congo hemorrhagic fever virus L polyprotein viral ovarian tumor (vOTU) protease …; inhibition, % at 11.5 µM; actives 0.55% (n = 370,000); AID 651958, 2012; in the data active means inhibition above about 30%; further: 0% = vehicle wells with enzyme and 100% = no enzyme wells
# PfHsp40 rescue = rescue of yeast from PfHsp40 toxicity, primary screen, S. cerevisiae, ATP luminescence; actives 0.68% (n = 340,000); growth rescue, % at 12.5 µM; S. cerevisiae expressing PfHsp40, growth rescue; in the data active means growth rescue above about 28%, passing the limit was not always enough; inconclusive means no clear call, values can overlap the other calls;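 further: yeast W303a lacking pdr1 and pdr3 grown in galactose medium; growth measured after three days at 30 °C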
# RecA splice inh = Mtb RecA intein splicing inhibitors, primary screen, biochemical, fluorescence, HTS. Protein RecA (Mycobacterium tuberculosis (strain ATCC 25618 / H37Rv)), P9WHJ3. cell-free RecA intein splicing. inhibition, % (test concentration not listed). actives 0.75% (n = 290,000). AID 2221, 2009; in the data active means inhibition above about 30%; inconclusive means no clear call, values can overlap the other calls;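 further: 0% = vehicle wells and 100% = reference inhibitor control wells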
# Target sequence (P9WHJ3 whole entry, looked up, canonical isoform): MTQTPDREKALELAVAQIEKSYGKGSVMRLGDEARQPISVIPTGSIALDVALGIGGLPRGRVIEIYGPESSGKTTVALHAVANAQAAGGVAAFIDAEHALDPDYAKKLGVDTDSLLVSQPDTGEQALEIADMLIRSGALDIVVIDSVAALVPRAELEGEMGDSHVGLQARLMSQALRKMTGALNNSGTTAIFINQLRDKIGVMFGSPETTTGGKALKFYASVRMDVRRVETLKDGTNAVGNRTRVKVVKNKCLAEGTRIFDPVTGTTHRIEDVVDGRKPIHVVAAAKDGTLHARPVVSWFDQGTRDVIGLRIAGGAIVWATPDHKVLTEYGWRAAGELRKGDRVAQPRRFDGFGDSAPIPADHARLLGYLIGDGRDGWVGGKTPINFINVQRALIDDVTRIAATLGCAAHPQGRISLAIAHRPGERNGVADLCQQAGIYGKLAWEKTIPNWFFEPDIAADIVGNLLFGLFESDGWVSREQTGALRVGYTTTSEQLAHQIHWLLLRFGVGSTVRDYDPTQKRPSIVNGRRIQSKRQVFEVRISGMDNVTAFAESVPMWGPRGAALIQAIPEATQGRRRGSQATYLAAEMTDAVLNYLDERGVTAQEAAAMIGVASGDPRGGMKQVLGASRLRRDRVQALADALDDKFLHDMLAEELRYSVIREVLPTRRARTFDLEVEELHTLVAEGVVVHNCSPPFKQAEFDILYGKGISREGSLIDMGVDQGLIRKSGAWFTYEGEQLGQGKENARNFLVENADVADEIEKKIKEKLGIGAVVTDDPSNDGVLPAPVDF
# Mtb hypoxia rep = PubChem AID 1159583. M. tuberculosis hypoxia-regulated fluorescent reporter, fluorescence. actives 0.1% (n = 300,000). fluorescence inhibition, % (no concentration beside the values); in the data active means fluorescence inhibition mostly above about 23%, no sharp cut-off; inactive means mostly below about 17%
# Mtb bLac sens = beta-lactam sensitization of Mtb H37Rv, H37Rv. M. tuberculosis H37Rv growth with meropenem, percent inhibition. inhibition, % at 25 µM. actives 0.27% (n = 330,000); call rule not given here;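 further: growth measured after seven days incubation then overnight dye step; 0% = bacteria only wells and 100% = bacteria with antibiotic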
# Starred values were filed as active, the others as inactive; ? = inconclusive; · = no result shown. In the library only some 1.7% were active in any assay of this set; here they are far more common.
SMILES,CCHFV vOTU inh,PfHsp40 rescue,RecA splice inh,Mtb hypoxia rep,Mtb bLac sens
CCc1ccc(S(=O)(=O)N=C2C=C(Sc3ncn[nH]3)C(=O)c3ccccc32)cc1,·,·,·,-3.3,·
Cc1ccc(/C=N/c2sc3c(c2C#N)CCC3)s1,13.8,43.0*,2.8,·,2.2
Cc1nc(COC(=O)c2ccc(CO)cc2)cs1,-3.7,0.8,·,-5.0,-7.7
O=C(COC(=O)C1COc2ccccc2O1)Nc1cccc(F)c1 (stereo unspecified),10.0,-0.1,·,27.6*,3.8
CN(C)c1ccc(C=NN=C2SC(CC(=O)O)C(=O)N2c2ccc(O)cc2)cc1 (stereo unspecified),·,·,·,-0.3,·
Cc1cc(=O)[nH]c(NN=Cc2c(C)nn(-c3ccc(F)cc3)c2Cl)n1,·,·,·,16.5,·
O=C(O/N=C(\c1ccccc1)c1ccncc1)c1ccccc1Cl,-8.6,116.1*,0.5,·,1.3
O=[N+]([O-])c1cccc(C=Nc2cccc3ccccc23)c1O,-22.4,-0.5,38.3*,·,25.0
O=C1C(=O)N(CCCN2CCOCC2)C(c2ccc(F)cc2)/C1=C(/O)c1ccccc1 (stereo unspecified),7.4,62.6*,-1.7,-4.5,-1.9
CN1C(=O)/C(=C/c2ccc(N3CCCCCC3)o2)C(=O)NC1=S,-12.8,0.1,-3.3,44.9*,92.4
O=C(C[n+]1cccc(Br)c1)c1ccc(-c2ccccc2)cc1,-3.0,54.3*,5.1,5.5,5.0
C=CC[n+]1ccc(/C=C2\C=Cc3cc(C)ccc3N2CC)c2ccccc21,·,2.3,·,36.0*,·
COc1ccc(NC(=O)N(C)C[C@H]2Oc3ccc(NC(=O)Nc4ccc5c(c4)OCO5)cc3C(=O)N([C@H](C)CO)C[C@@H]2C)cc1,-8.5,54.3*,·,·,·
COc1ccc(C2C=CCNCC(=O)N2Cc2ccc(F)cc2)cc1 (stereo unspecified),·,·,·,-0.1,·
COc1ccc(CN2CCNC(=O)C2CC(=O)N(C)Cc2ccncn2)c(OC)c1 (stereo unspecified),2.2,-1.9,30.5*,1.5,3.6
CC(C)C=NNc1nc(-c2ccc(Br)cc2)cs1,·,·,·,4.4,·
CCOC(=O)CC1c2ccc(C(F)(F)F)cc2S(=O)(=O)N1C(C)C (stereo unspecified),·,·,·,11.6,·
S=C(NC1CCCC1)N1CCN(c2cccc(Cl)c2)CC1,-6.6,46.5*,0.3,5.4,6.8
CCCOC(=O)c1ccc(NC(=O)CC(C)(C)C)cc1,10.0,51.7*,-0.3,7.2,11.8
CC(C)(C)OC(=O)NC(C(=O)OC(C)(C)C)c1ccc2ccccc2c1 (stereo unspecified),·,·,·,5.2,·
CCCN1CCCc2cc(CN(CCCN3CCOCC3)C(=O)Nc3ccc(OCC)cc3)ccc21,-8.7,0.0,-2.0,3.3,-6.3
O=c1c2ccccc2nc(-c2ccc([N+](=O)[O-])cc2)n1O,-10.4,30.4*,-1.1,8.3,66.7
O=C(/C=C/c1ccccc1Cl)NCCc1ccc(F)cc1,0.7,39.1*,0.6,-7.4,-2.7
Cc1cc(C)nc(SCC(=O)N(C)CC(=O)Nc2ccccc2Br)n1,2.6,-0.8,0.3,-3.7,-9.4
CCOC(=O)c1nn(-c2ccc(C)cc2)c(=O)c2c(N)scc12,21.2,-0.2,34.8*,9.5,-0.8
SMILES,CCHFV vOTU inh,PfHsp40 rescue,RecA splice inh,Mtb hypoxia rep,Mtb bLac sens
O=C1C(=O)N(CCN2CCOCC2)C(c2ccccn2)/C1=C(/O)c1ccc(F)cc1 (stereo unspecified),0.6,54.9*,4.6,19.4,-3.5
Cc1ccc(C=NNC(=O)C[n+]2ccccc2)o1,·,·,·,-5.3,·
Cc1nnc(Sc2cc(NCCO)c([N+](=O)[O-])c3nonc23)s1,29.2,0.3,92.8*,9.6,·
C[C@]1(C(=O)NCCCNc2ncc(C(F)(F)F)cc2Cl)C=CC(Cc2ccccc2)N1C(=O)c1ccccc1 (stereo partly specified),·,·,·,0.5,·
CCOC(=O)N1CCN(C(=O)c2ccc3c(=O)n(Cc4ccccc4OC)c(=S)[nH]c3c2)CC1,-1.5,28.7*,-0.8,4.0,?
O=C(CCl)Nc1c2c(nn1-c1ccccc1)CSC2,5.5,0.3,34.9*,·,99.1
CNC(=O)c1nnsc1S(=O)(=O)c1ccc(Cl)cc1,0.6,209.1*,39.8*,17.7,·
C/C(C=NNC(=O)c1cccs1)=C/c1ccccc1,·,·,·,1.7,·
c1ccc(C2CNCCN2CCc2cccc3ccccc23)cc1 (stereo unspecified),·,·,·,11.3,·
CN(CC(=O)Nc1ccc(F)cc1)C(=O)COC(=O)c1cccc(N(C)C)c1,10.8,-0.1,·,6.6,9.4
CCC(C)C1CNC(=S)N1CCc1cc(C(F)(F)F)cc(C(F)(F)F)c1 (stereo unspecified),·,·,·,-6.5,·
COc1cccc(C=NNC(=O)C(=O)NCc2ccco2)c1OC,·,·,·,7.3,·
CC1CCC(C(C)C)C(OC(=O)Cn2c(COc3ccccc3)[n+](C)c3ccccc32)C1 (stereo unspecified),28.8,0.8,15.3,·,98.7
O=C(COC(=O)c1ccc([N+](=O)[O-])o1)c1ccccc1,6.2,0.5,-2.1,11.1,4.8
Cc1cccc(Cn2ncc(Cl)c(Cl)c2=O)c1,-15.5,-1.5,55.2*,·,98.5
COC(=O)C1=C(C(=O)OC)SC2(S1)C(C(=O)OC)=C(C(=O)OC)SC1=C2c2cc(C)cc(C)c2NC1(C)C,16.6,0.8,-2.2,·,13.7
CC(=O)/C=C1/C(=O)Nc2ccccc21,0.9,1.4,62.1*,17.7,79.2
O=C1CCN(CCc2ccccc2)CCN1C(CSc1ccccc1)c1ccccc1 (stereo unspecified),·,·,·,-3.8,·
O=C(O)/C(=C\c1ccc(F)cc1)c1ccc(-c2ccccc2)cc1,24.8,512.0*,3.0,14.3,7.7
CCCOc1ccc(C2C(C#N)=C(N)Oc3nc[nH]c(=O)c32)cc1OC (stereo unspecified),-14.3,0.9,0.5,2.1,2.2
O=C(Nc1ccccc1)c1nnsc1S(=O)c1ccc(Cl)cc1 (stereo unspecified),-3.1,10.9,35.4*,·,100.4
CCOC(=O)C1=Nc2cccc3c(O)ccc1c23,-9.8,·,·,·,·
COc1ccc(C2C=CCN(S(=O)(=O)c3ccc(C)cc3)CC(=O)N2Cc2ccc(F)cc2)cc1 (stereo unspecified),·,·,·,0.4,·
CCCCN(C(=O)c1ccco1)c1c(N)n(CCC)c(=O)[nH]c1=O,20.6,-1.5,·,28.1*,-1.6
CCOc1cc(C=NNC(=O)CN2CCOCC2)ccc1OCc1ccccc1,·,·,·,1.3,·
SMILES,CCHFV vOTU inh,PfHsp40 rescue,RecA splice inh,Mtb hypoxia rep,Mtb bLac sens
COC(=O)CSc1nc2cc3c(cc2cc1C)OCCO3,7.4,163.0*,·,8.4,3.0
OCCNC(=S)Nc1ccc2nsnc2c1,4.3,-0.3,45.9*,3.0,-3.1
O=C(NN=Cc1ccc(O)c(O)c1O)/C(=C/c1ccc([N+](=O)[O-])cc1)NC(=O)c1ccccc1,·,·,·,12.5,·
FC(F)(F)Oc1ccc(NC(=S)Nc2ccc(OC(F)(F)F)cc2)cc1,3.2,145.2*,-2.3,13.4,90.8
COc1ccc(CC(N)=NOC(=O)c2ccc(Cl)cc2)cc1,·,·,·,6.6,·
CC(O)[C@@]1(O)CCC2C3CCC4CC(O)CC[C@]4(C)C3=CC[C@@]21C (stereo partly specified),·,·,·,7.2,·
